# Compound activity deposited in PubChem by National Center for Advancing Translational Sciences (NCATS).
# GLS inh: blocks human kidney-isoform glutaminase activity; O94925; GLS enzymatic activity, qHTS titration; Potency, µM (doses to about 45.5 µM), without a hit: top-dose activity change, negative = inhibition, actives largely listed as inhibitors; 410,000 compounds, 0.21% hits; AID 624170; note: % is set by controls: 0 for no effect and ±100 for the full control effect
#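 Coupled fluorescence readout: glutamate oxidase/HRP/Amplex Red detect glutamate formed by hKGA from L-glutamine (1 mM solution added). Buffer 45 mM KH2PO4 pH 8.2, 0.02% Tween-20; reads at t0 and 30 min RT.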
# PLK1 PBD block: PLK1 (human) polo-box domain binding inhibition; Plk1 PBD binding of FITC phosphopeptide, fluorescence polarization; AID 720504; Potency, µM, for the others: max response, negative = inhibition, actives largely listed as inhibitors; 360,000 compounds, 2.8% hits; note: series mostly up to about 57 µM; % is set by controls: 0 for no effect and ±100 for the full control effect; nearly all actives have a fitted effect of over 65% in size
# Target sequence (P53350 whole entry, looked up, the tested form may be a part): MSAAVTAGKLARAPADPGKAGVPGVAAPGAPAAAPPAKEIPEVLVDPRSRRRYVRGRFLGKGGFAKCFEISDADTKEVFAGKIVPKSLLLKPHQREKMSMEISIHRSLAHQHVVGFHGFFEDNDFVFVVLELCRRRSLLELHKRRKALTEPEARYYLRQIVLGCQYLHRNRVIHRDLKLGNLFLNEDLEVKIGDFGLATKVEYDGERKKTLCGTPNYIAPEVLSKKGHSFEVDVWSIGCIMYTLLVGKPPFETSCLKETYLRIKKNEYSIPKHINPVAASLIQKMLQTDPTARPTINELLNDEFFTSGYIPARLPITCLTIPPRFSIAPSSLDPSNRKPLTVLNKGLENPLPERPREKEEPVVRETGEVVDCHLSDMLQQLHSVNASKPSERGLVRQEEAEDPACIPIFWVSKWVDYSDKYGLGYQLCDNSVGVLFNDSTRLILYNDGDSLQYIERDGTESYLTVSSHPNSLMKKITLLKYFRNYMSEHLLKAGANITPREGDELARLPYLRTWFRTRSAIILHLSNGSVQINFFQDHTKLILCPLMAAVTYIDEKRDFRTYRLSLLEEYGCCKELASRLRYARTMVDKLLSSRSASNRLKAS
# VDR inhibitor: blocks the human vitamin D receptor; P11473; VDR-SRC2-3 peptide fluorescence polarization, 2 h; Potency, µM, without a hit: max response, negative = inhibition, actives largely listed as inhibitors; 400,000 compounds, 0.93% hits; AID 504847; note: % is set by controls: 0 for no effect and ±100 for the full control effect
#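 Fluorescence polarization assay measuring small-molecule disruption of VDR binding to the coregulator peptide SRC2-3. Compounds were pin-transferred (23 nl) into the reagent mix and incubated 2 h at room temperature before reading.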
# KAT2A inh: blocks human GCN5L2 histone acetyltransferase; Q92830; 390,000 compounds, 0.21% hits; AID 504327; Potency, µM (top dose mostly 58.9 µM), without a hit: at the highest dose activity change, negative = inhibition, usual class: inhibitors; GCN5L2 HAT assay, ThioGlo1 CoA-SH fluorescence; note: % is set by controls: 0 for no effect and ±100 for the full control effect
#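 ThioGlo1-coupled HAT assay: 20nM GCN5L2, 70uM acetyl-CoA, 75uM H3(1-25) peptide, pH 7.5. Fluorescence read at 340/540nm at start and after 20 min at room temperature.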
# PKM2 activator: increases activity of human pyruvate kinase M2; P14618; purified PKM2, Kinase-Glo ATP luminescence, activation; response scale: 0% is enzyme alone, no compound; Potency, µM (highest dose often 57.5 µM), without a hit: at the highest dose activation, most hits filed as activators; 260,000 compounds, 0.34% hits; AID 1631; note: % is set by controls: 0 for no effect and ±100 for the full control effect; nearly all actives have a fitted effect of over 55% in size
#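 hPK-M2, >95% pure; 0.1 mM ADP / 0.5 mM PEP final; imidazole pH7.2 buffer w/ 7 mM MgCl2, 50 mM KCl; 1 h RT; Kinase-Glo lum. Intermediate enzyme activity for dual inhibitor/activator qHTS.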
# Mito fusion yeast: mitochondrial division inhibition or fusion activation; 320,000 compounds, 0.23% hits; S. cerevisiae fusion-defective mutant growth rescue, CellTiterGlo 48 h; AID 485298; Potency, µM (titrated, usually from 46.1 µM), inactives show at the highest dose growth rescue (activation), actives largely listed as activators; note: % of control where 0% means no effect; nearly all actives have a fitted effect of over 45% in size
#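 Growth-rescue viability read-out: after 48 h at the non-permissive 37C in glycerol/ethanol YPEG, yeast mitochondrial fusion mutants are measured by CellTiterGlo luminescence; compounds (23 nl pinned per well) restoring growth score as division inhibitors or fusion activators.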
# * marks the source's active call; other numbers are inactive results; u = inconclusive; x = no result given; ! = not confirmed by another sample; [ ] = remark or other dose. Shown are actives, neighbours in structure and some others; about 3.4% of the full set was active somewhere. Calls come from the whole dose curve; as a rule, active = well fitted curve in the direction sought with a large enough effect; inconclusive = small, poorly fitted or top-dose-only effect, or another doubt; inactive = no such curve, though single readings can be large; an effect the other way counts as inactive or inconclusive. Potency is the fitted concentration of half-maximal effect.
SMILES,GLS inh,PLK1 PBD block,VDR inhibitor,KAT2A inh,PKM2 activator,Mito fusion yeast
c1ccc(CSc2ncnc3c2cnn3Cc2ccccc2)cc1,1.8%,1.4%,4.6%,3.9%,5.01µM*,6.3%
CN(Cc1ccccc1)C(=O)c1oc(=O)c2ccccc2c1-c1ccccc1,-1.8%,0.7%,9.5%,1.7%,-3.7%,u
Cc1cc(C)c2c(=O)n(CC(=O)NC3CCCC3)sc2n1,19.6%,1.89µM*,10µM*,u,-22.0%,17.6%
COCCN1C=C2C(=O)C(C)(OC(=O)CCC(=O)OC)C(=O)C(Br)=C2C=C1c1ccc(OC)cc1 (stereo not drawn),-1.0%,u,22.4µM*,x,-5.8%[11.5 µM],x
NCCNc1ccc([N+](=O)[O-])c(Sc2nc3ccccc3[nH]2)c1,1.3%,-1.9%,6.5%,-6.9%,2.0%,-7.0%
O=S(=O)(Nc1ncccn1)c1ccc(Cl)cc1,0.8%,-5.4%,-4.6%,-0.2%,-1.7%,5.0%
O=C(COc1ccccc1C(=O)Nc1ccccc1)c1ccc(Br)cc1,-0.5%,-2.7%,-8.7%,0.0%,1.7%,1.8%
COc1ccc(C(=O)CSC#N)cc1OC,7.6%,23.8µM*,u,-8.7%,-4.7%,-12.8%
COc1cc(/C=C/C(=O)OCC(=O)c2ccc(OC(F)F)cc2)ccc1O,11.2µM*,-3.3%,-2.1%,-24.9%,x,x
CC(=O)c1sc(C(=O)O)c(-c2ccco2)c1-c1ccco1,20µM*,u,-22.5%,-5.5%,1.8%,1.6%
O=C(Cn1c2ncccc2c(=O)n1-c1ccccc1)Nc1ccc(F)c(F)c1,-3.7%,x,1.9%,-13.1%,x,x
O=C(O)c1ccc(/C=N/Nc2cccc(C(F)(F)F)c2)cc1,14.1µM*,u,-18.0%,-5.1%,-1.3%,0.7%
Cn1c(=O)c2c(nc(NCCOc3ccc(C(C)(C)C)cc3)n2C)n(C)c1=O,0.1%,-1.3%,-19.8%,-2.8%,-0.6%,-28.9%
Cc1cccc(NC(=O)C2CCCN(S(=O)(=O)c3c(C)n[nH]c3C)C2)c1 (stereo not drawn),-8.6%,x,-7.7%,2.2%,x,x
O=C(CCN1Cc2ccccc2C1)c1ccc2c(c1)OCCO2,39.6%,23.8µM*,-88.7%,-2.3%,21.8%,0.0%
C/C(=N\NS(=O)(=O)c1ccc([N+](=O)[O-])cc1)c1cccs1,15.6%,26.7µM*,u,-6.5%,17.6%,-12.7%
CC(C)CN1CCC(=O)N([C@H](CSc2ccccc2)Cc2ccccc2)CC1,17.6%,21.2µM*,u,2.2%,2.7%,-3.0%
COc1ccccc1NS(=O)(=O)c1cc(NC(=O)C2CC2)ccc1N1CCOCC1,x,x,x,u,-1.3%,2.8%
C[N+](C)(C)CCOP(=O)(O)OP(=O)([O-])OCC1OC(n2ccc(N)nc2=O)[C@H](O)[C@@H]1O (stereo partly drawn),-0.9%,x,x,x,x,x
O=C(NCCc1ccccc1)NC1CCCCC1,5.9%,3.7%,-3.4%,-3.7%,0.1%,-2.0%
O=C1CCN(CCc2ccccc2)CCN1CCSc1ccccc1,-0.5%,2.8%,-13.3%,-20.5%,-2.4%,0.9%
O=C(NC(c1ccccc1)c1ccccc1)c1ccc(=O)[nH]n1,-4.8%,23.8µM*,-17.3%,-5.4%,0.5%,0.5%
CCCCC/C=C\C/C=C\CCCCCCCCCC(=O)NCCCC(=O)O,x,x,-1.1%,x,x,x
COc1ccccc1Cn1c(SCC(N)=O)nc2c(oc3ccccc32)c1=O,u,u,-8.3%,2.3%,-0.9%,-1.0%
O=C(CSc1n[nH]c(-c2cccs2)n1)N1CCN(S(=O)(=O)c2ccccc2)CC1,x,1.8%,20.4%,-1.1%,25.1µM*,2.6%
SMILES,GLS inh,PLK1 PBD block,VDR inhibitor,KAT2A inh,PKM2 activator,Mito fusion yeast
Cc1nnc(NC(=O)c2cccc(S(=O)(=O)N3CCCC3)c2)s1,0.0%,-6.6%,-17.8%,1.0%,-0.7%,-1.3%
NS(=O)(=O)c1ccc(NC(=S)NCC2CCCO2)cc1 (stereo not drawn),-13.1%,23.8µM*,-18.8%,-10.4%,0.9%,0.2%
c1coc(-c2nn3c(Cn4nnc5ccccc54)nnc3s2)c1,-12.1%,26.7µM*,u,-9.9%,14.8%,5.4%
Cc1cc(C)c2[nH]c(=O)c(CN(Cc3ccco3)C(=O)c3cccs3)cc2c1,x,x,x,19.1%,14.3%,2.6%
CCC(Cn1nnc2ccccc2c1=O)NC(=O)Nc1cc(C)cc(C)c1 (stereo not drawn),-12.0%,x,-14.5%,-4.4%,x,x
CCC(c1nc2ccccc2[nH]1)n1c(=O)c(-c2ccco2)nc2ccccc21 (stereo not drawn),x,-23.5%,x,x,x,x
CCN1CCN(C(=O)c2c(C)nn(-c3ccc(F)cc3)c2-n2cccc2)CC1,-9.0%,x,5.1%,1.6%,x,x
CCOC(=O)N1CCC(N2CCN(Cc3ccc(C)o3)C(CCO)C2)CC1 (stereo not drawn),2.2%,15µM*,-26.6%,-1.0%,1.4%,-9.6%
Cc1cccc(N2C(=O)C(Cl)=C(N3CCOCC3)C2=O)c1,-0.3%,-13.1%,u,-0.6%,u,1.0%
Cc1ccc(-c2c3c([nH]c(=S)c2C#N)CCCC3)o1,u,11.9µM*,u,-20.7%,-3.9%,9.9%
CN(Cc1ccco1)c1ncnc2ccc(-c3ccc4c(c3)OCO4)cc12,-0.5%,x,39.8µM*!,-6.0%,x,14.7%
CCCCn1c(N)c(N(CCOC)C(=O)C2CCN(S(=O)(=O)c3ccc(Cl)cc3)CC2)c(=O)[nH]c1=O,1.8%,1.8%,8.4%,2.3%,-0.2%,-2.4%
O=C(COc1ccc(S(=O)(=O)N2CCc3ccccc32)cc1Cl)NCc1ccccn1,0.0%,-9.0%,17.3%,-2.7%,15.8µM*,12.6%
COCC(=O)OCC(=O)N1N=C(c2ccc(Cl)cc2)CC1c1ccco1 (stereo not drawn),-5.2%,-8.4%,-23.0%,-9.5%,2.9%,-5.1%
Cc1cccc(NC(=O)CN2C(=O)/C(=C3\SC(=S)N(CC4CCCO4)C3=O)c3ccccc32)c1 (stereo not drawn),0.5%,0.1%,0.5%,-5.9%,x,-0.2%
O=C(O)c1ccccc1SC1CC(=O)N(c2cccc3ccccc23)C1=O (stereo not drawn),-0.6%,29.9µM*,-20.4%,-4.7%,u,-14.9%
Cc1ccc(CNC(=O)CCc2ccc(S(=O)(=O)NC3CCCCC3)cc2)cc1,-4.0%,29.9µM*,-22.7%,-5.7%,16.5%,21.1%
CNCCOc1nc(N2CCOCC2)nc(C)c1[N+](=O)[O-],-1.7%,-3.3%,-8.8%,-0.8%,-6.5%,-1.4%
